PfHsp90 yeast 2: growth inhibition of PfHsp90-expressing yeast, primary screen, antimalarial PfHsp90 inhibitor project, S. cerevisiae, BacTiter-Glo luminescence, single point, set 2; BacTiter-Glo ATP, 48 h; yeast lacking PDR1 and PDR3 efflux regulators; inhibition, % at 9.4 µM; 310,000 tested, 0.32% active;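 active = every replicate shows inhibition above about 80%, whatever the replicate mean, limit read from the data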;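 also: 0% = DMSO neutral controls and 100% = 20 µM radicicol positive controls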
TIM10 inh: growth inhibitors of isogenic TIM10 control yeast, primary screen, counter-screen for tim10-1 yeast inhibitor project, luminescence, uHTS | S. cerevisiae TIM10 strain growth, BacTiter-Glo luminescence, 24 h | inhibition, % at 10 µM | 330,000 tested, 1.4% active;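 active = inhibition of 40% or more at the single tested concentration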;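 also: wild-type TIM10 isogenic control strain grown at permissive 25 °C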
NLRP3 yeast inh: NALP3 inflammasome inhibitors in reconstituted yeast, primary screen, luminescence, uHTS; Yeast reconstituted NLRP3/ASC/caspase-1, beta-gal luminescence, 24 h; inhibition, % at 10 µM; 330,000 tested, 0.39% active; AID 2825, 2010;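 active = inhibition of 50% or more; inactive = inhibition below 50%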;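 also: plate controls were induced DMSO wells for no effect and uninduced yeast grown without galactose for full effect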
tim23-1 inh: growth inhibitors of tim23-1 mutant yeast, primary screen, luminescence, uHTS; S. cerevisiae tim23-1 growth, BacTiter-Glo luminescence, 24 h; AID 463212, 2010; inhibition, % at 20 µM; 330,000 tested, 1.3% active;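 active = growth inhibition of the mutant yeast at or above 50%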;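 also: temperature-sensitive mutant grown at 25 °C; plate controls were DMSO-treated mutant yeast for no effect and medium wells lacking yeast for full effect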
NALP1 yeast inh: NALP1 inflammasome inhibitors in reconstituted yeast, colorimetric, S. cerevisiae, triplicate retest. S. cerevisiae NALP1/ASC/caspase-1 growth, X-gal OD620, 72 h. inhibition, % at 10 µM. 280,000 tested, 0.61% active. AID 2071, 2009; in the data active = inhibition mostly above about 24%, no sharp cut-off; inactive = mostly below about 32%
tim10-1 inh: growth inhibitors of tim10-1 mutant yeast, primary screen, luminescence, uHTS. 330,000 tested, 2.2% active. S. cerevisiae tim10-1 ts strain growth, BacTiter-Glo, 24 h. inhibition, % at 20 µM;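 active = inhibition of at least 40%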;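 also: mutant grown at 25 °C; 0% = DMSO wells with yeast and 100% = wells holding no yeast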
tim10-1 conf: growth inhibitors of tim10-1 mutant yeast, confirmation, single concentration, luminescence, S. cerevisiae. shares compounds with tim10-1 inh. S. cerevisiae tim10-1 ts strain growth, BacTiter-Glo, 24 h. inhibition, % at 20 µM. 7,400 tested, 56% active. AID 463213, 2010;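 active = inhibition of yeast growth at or above a set limit in either of two repeat tests at 20 µM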;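 also: tim10-1 mutant grown at permissive 25 °C to find synthetic lethal compounds; 0% = DMSO yeast wells and 100% = medium wells without yeast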
TIM10 conf: growth inhibitors of wild-type TIM10 yeast, confirmation, counter-screen for tim10-1 synthetic lethality project, single concentration, luminescence, S. cerevisiae | shares compounds with TIM10 inh | S. cerevisiae tim10 strain growth, BacTiter-Glo luminescence, 24 h | inhibition, % at 10 µM | 4,600 tested, 63% active;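 active = inhibition of yeast growth at or above a set limit in either of two replicates at 10 µM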;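 also: this counterscreen used the strain with wild-type TIM10; 0% = yeast with DMSO and 100% = medium wells lacking yeast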
An asterisk follows results filed as active; / = no result shown. Compounds with a hit are over-represented: about 4.2% of the library has one in this group of screens.

SMILES	PfHsp90 yeast 2	TIM10 inh	NLRP3 yeast inh	tim23-1 inh	NALP1 yeast inh	tim10-1 inh	tim10-1 conf	TIM10 conf
COc1ccccc1N1CCN(C(=O)c2cc(-c3ccc(Cl)cc3)on2)CC1	9	48*	-2	33	-2	47*	32*	30*
O=C(CNC(=O)c1ccccc1F)OCc1nc2ccccc2s1	-15	-34	-4	-5	14	1	/	/
COc1ccc(NC(=O)c2cccc(S(=O)(=O)N3CCc4ccccc43)c2)cn1	/	45*	-12	24	12	46*	41*	40*
Cc1ccc(COc2ccccc2C(=S)N2CCCC2)cc1	-24	42*	18	27	9	40*	24	23
Cc1ccc2ccccc2c1COC(=O)c1nonc1N	4	50*	-9	26	-5	43*	43*	50*
O=C(Oc1ccc(/C=N/O)cc1)c1ccccc1Cl	3	57*	14	47	-3	52*	45*	29
CCCN1CCN(S(=O)(=O)c2ccc3c(c2)NC(=O)C(C)S3)CC1 (centres undefined)	-15	1	10	-4	14	-11	/	/
CCCCCC(=O)NC(=S)Nc1ccc(Cl)cn1	-3	44*	3	40	24	47*	28*	6
Cc1cc(C)cc(NC(=S)NC(=O)Cc2ccccc2)c1	-8	40*	23	47	/	44*	30*	40*
Cc1noc(C)c1S(=O)(=O)N(C)C[C@H]1Oc2c(NC(=O)C3CCCCC3)cccc2C(=O)N([C@H](C)CO)C[C@@H]1C	6	5	10	7	/	1	/	/
O=C(NN=C1c2ccccc2-c2ccccc21)c1ccccn1	-15	48*	15	20	15	41*	25	39*
COc1cccc(-c2cc(C(=O)N3CCN(Cc4ccccc4)CC3)no2)c1	9	42*	15	30	-24	44*	30*	46*
c1ccc(-c2cn3nc(-c4ccccc4)sc3n2)cc1	0	0	22	-5	/	16	/	/
COc1ccc(CC(=O)O/N=C(\N)Cc2cccc3ccccc23)cc1	0	48*	12	16	6	44*	50*	53*
CCCN(CCC)C(=O)c1cc(S(=O)(=O)N2CCCCC2)c[nH]1	22	-2	13	17	17	13	/	/
Cc1ccc(Nc2cc(C)nc(-c3ccccc3O)n2)cc1	/	53*	9	40	-2	58*	59*	48*
O/N=C/c1cc(Cl)ccc1OCc1cccc2ccccc12	/	44*	18	48	8	63*	24	50*
CC1CCC(NC(=O)Nc2cccs2)CC1 (centres undefined)	3	60*	5	37	12	54*	73*	46*
COc1ccc(C(=O)n2c(SC)nc3cc4c(cc32)OCCO4)cc1	14	47*	26	44	13	43*	37*	21
N#C/C(=C/c1ccc(N2CCCCC2)o1)c1cccc(F)c1	-33	46*	5	38	-4	55*	51*	28
C[C@@H]1[C@@H](Sc2ccccc2)CC(=O)O[C@@H]1c1ccc(-c2ccccc2)cc1	7	0	9	17	/	23	/	/
COc1ccc(C(=O)NC(=S)NNC(=O)c2ccncc2)cc1Br	6	17	7	24	/	20	/	/
O=C(CCCN1C(=O)/C(=C/c2ccco2)SC1=S)Nc1ccccc1C(=O)O	-98	10	14	12	-2	8	/	/
CC(C)(C)c1cnnn1-c1ccc(NC(=O)c2ccc(Br)o2)cc1	-8	47*	8	37	7	47*	42*	39*
O=C(CSc1ccc2nnc(CCNC(=O)c3ccccc3)n2n1)NCc1ccc(F)cc1	5	2	8	-4	1	-3	/	/
SMILES	PfHsp90 yeast 2	TIM10 inh	NLRP3 yeast inh	tim23-1 inh	NALP1 yeast inh	tim10-1 inh	tim10-1 conf	TIM10 conf
COc1ccc(N=C2S/C(=C\c3ccc(OCC(=O)O)cc3)C(=O)N2CCc2c[nH]c3ccccc23)cc1	-53	2	22	19	-5	25	/	/
Cc1cccc(Oc2cc(NC(=O)c3ccccc3)cc([N+](=O)[O-])c2)c1	18	53*	20	31	11	44*	36*	2
CCN(CC(=O)NC(C)(C)C)Cc1cc(=O)n2c(-c3ccccc3)csc2n1	6	8	16	-3	19	2	/	/
COc1ccc(-c2nc(-c3ccccc3)nc(N3CCN(C)CC3)c2C#N)cc1	-11	53*	33	50	0	45*	22	26
CC1CCc2c(sc3ncnc(NCCCOC(C)C)c23)C1 (centres undefined)	6	13	19	43	-12	40	10	/
O=C(COc1c(F)c(F)c(C(F)(F)F)c(F)c1F)Nc1ccc(N2CCOCC2)c(Cl)c1	6	43*	20	41	40	58*	45*	34*
Cc1ccc(Oc2nnc(-c3cccs3)c3ccccc23)cc1C	17	46*	16	42	14	46*	20	13
CCc1cc(Br)ccc1NC(=S)NCCc1ccccc1	-6	26	32	46	12	21	/	/
O=S(=O)(c1cccc2nsnc12)N1CCOCC1	-21	5	0	-1	15	0	/	/
CC1CCCCC1NC(=O)CN1c2cccc3cccc(c23)S1(=O)=O (centres undefined)	0	-4	11	1	/	3	/	/
CC(C)Cn1c(-c2csc3c2CCCC3)n[nH]c1=S	6	44*	21	40	-10	48*	20	40*
Cc1ccc(-c2csc3ncnc(Oc4ccc5c(C)cc(=O)oc5c4)c23)cc1	-23	13	25	13	29	23	/	/
Cc1ccc2nc(NC(=O)c3ccc(Cn4cc(Cl)cn4)o3)sc2c1	0	51*	13	36	-82	46*	22	33*
CC(C)c1ccc(CNC(=O)C(=O)NCCCn2ccnc2)cc1	/	-12	2	1	0	5	/	/
O=C(CCc1ccc(Oc2cc([N+](=O)[O-])cc([N+](=O)[O-])c2)cc1)N1CCCCC1	-5	54*	8	11	34	57*	35*	48*
COc1ccc(OCC(=O)O/N=C(\N)Cc2ccc(Cl)cc2)cc1	-4	54*	28	47	1	62*	58*	-40
